Data on 1 compound can be found in ChEMBL document CHEMBL2218924, “A broad activity screen in support of a chemogenomic map for kinase signalling research and drug discovery” (Biochem J, 2013).

Structures are written as SMILES.

In assay [1] the target is Tyrosine-protein kinase SYK (Homo sapiens) (UniProt P43405). As to conditions: at 10 µM.
Assay [2] deals with T1, Mitogen-activated protein kinase kinase kinase 7 (Homo sapiens) (UniProt O43318).
T1 sequence (whole entry): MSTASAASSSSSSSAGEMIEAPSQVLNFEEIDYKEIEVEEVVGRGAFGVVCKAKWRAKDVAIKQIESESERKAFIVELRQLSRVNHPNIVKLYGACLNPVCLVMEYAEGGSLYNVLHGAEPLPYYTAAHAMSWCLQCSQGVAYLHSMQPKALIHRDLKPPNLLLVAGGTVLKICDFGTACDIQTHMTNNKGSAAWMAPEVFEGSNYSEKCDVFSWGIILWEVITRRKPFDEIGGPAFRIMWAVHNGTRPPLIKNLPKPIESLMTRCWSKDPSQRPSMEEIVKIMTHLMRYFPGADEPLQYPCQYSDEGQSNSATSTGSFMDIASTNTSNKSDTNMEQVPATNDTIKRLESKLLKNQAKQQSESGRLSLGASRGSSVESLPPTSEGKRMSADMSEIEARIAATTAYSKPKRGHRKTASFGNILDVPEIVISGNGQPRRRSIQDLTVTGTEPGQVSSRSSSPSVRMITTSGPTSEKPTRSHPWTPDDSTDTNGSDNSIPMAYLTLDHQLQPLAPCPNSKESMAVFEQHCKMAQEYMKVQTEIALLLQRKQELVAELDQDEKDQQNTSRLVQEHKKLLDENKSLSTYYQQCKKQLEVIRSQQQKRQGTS
The conditions noted are these: at 1 µM.

Assay [3] concerns the target T1, Mitogen-activated protein kinase kinase kinase 7 (Homo sapiens). The conditions noted are these: at 10 µM.
For assay [4], the target named is T2, Serine/threonine-protein kinase TAO1 (Homo sapiens) (UniProt Q7L7X3).
T2 sequence (whole entry): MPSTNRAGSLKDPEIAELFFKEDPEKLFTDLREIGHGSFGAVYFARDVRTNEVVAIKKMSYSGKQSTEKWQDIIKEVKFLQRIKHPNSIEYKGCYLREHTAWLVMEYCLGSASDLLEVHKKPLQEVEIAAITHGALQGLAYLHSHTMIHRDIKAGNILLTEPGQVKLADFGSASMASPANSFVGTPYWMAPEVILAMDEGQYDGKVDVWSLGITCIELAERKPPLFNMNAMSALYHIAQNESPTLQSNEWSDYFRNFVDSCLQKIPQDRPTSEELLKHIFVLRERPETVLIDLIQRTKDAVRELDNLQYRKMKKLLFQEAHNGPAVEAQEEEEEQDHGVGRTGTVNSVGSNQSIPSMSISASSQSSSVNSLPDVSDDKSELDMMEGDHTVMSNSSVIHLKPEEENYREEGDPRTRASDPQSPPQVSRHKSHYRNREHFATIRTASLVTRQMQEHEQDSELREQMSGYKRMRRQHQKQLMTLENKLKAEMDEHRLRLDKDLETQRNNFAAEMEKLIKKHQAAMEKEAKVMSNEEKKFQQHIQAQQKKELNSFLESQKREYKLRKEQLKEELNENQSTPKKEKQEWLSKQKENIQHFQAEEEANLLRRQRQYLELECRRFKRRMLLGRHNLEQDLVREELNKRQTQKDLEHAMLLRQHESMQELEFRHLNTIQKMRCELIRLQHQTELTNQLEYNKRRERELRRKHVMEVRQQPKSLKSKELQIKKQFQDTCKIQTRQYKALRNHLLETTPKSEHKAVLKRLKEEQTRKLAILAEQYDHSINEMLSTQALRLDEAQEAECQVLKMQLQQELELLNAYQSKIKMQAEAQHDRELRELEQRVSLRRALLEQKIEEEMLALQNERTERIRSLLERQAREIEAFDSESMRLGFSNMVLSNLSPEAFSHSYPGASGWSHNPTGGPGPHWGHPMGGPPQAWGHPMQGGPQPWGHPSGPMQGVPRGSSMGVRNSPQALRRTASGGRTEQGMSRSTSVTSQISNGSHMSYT
As to conditions: at 1 µM.

For assay [5], the target named is T2, Serine/threonine-protein kinase TAO1 (Homo sapiens). The conditions noted are these: at 10 µM.
The target in assay [6] is T3, Serine/threonine-protein kinase TAO2 (Homo sapiens) (UniProt Q9UL54).
T3 sequence (whole entry): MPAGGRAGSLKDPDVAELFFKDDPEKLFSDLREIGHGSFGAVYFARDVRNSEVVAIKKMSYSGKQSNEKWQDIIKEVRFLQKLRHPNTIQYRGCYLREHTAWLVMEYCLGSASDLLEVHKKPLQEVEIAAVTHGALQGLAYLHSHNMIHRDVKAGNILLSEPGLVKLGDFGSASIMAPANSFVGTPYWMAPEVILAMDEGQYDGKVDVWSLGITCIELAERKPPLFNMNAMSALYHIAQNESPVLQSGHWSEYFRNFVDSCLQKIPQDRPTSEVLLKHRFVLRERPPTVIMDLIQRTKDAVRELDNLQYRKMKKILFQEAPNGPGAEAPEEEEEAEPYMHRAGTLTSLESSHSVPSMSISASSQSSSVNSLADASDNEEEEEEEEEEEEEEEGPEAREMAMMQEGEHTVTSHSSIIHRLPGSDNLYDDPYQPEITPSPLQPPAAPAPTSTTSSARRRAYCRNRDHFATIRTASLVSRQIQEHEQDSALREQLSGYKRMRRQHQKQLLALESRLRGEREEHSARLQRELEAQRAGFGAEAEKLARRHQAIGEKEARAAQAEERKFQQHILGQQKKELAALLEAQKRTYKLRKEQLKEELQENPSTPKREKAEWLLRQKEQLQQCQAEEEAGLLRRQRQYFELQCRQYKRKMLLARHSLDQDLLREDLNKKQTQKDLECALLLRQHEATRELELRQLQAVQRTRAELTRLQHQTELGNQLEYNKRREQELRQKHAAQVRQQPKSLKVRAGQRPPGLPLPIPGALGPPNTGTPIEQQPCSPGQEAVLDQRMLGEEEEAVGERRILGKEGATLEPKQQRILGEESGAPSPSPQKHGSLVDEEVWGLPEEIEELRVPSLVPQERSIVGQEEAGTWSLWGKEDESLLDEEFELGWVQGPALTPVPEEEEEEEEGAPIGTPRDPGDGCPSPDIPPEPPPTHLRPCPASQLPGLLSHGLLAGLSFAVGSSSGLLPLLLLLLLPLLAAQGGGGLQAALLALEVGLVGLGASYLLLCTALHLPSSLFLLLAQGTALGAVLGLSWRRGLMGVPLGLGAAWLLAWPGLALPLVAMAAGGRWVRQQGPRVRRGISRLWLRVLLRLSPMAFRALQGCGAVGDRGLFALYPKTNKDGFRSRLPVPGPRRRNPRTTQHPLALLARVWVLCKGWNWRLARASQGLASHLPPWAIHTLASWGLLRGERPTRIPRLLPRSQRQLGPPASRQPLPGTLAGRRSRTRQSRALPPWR
As to conditions: at 1 µM.

Assay [7] concerns the target T3, Serine/threonine-protein kinase TAO2 (Homo sapiens). The conditions noted are these: at 10 µM.
Assay [8] concerns the target T4, Serine/threonine-protein kinase TAO3 (Homo sapiens) (UniProt Q9H2K8).
T4 sequence (whole entry): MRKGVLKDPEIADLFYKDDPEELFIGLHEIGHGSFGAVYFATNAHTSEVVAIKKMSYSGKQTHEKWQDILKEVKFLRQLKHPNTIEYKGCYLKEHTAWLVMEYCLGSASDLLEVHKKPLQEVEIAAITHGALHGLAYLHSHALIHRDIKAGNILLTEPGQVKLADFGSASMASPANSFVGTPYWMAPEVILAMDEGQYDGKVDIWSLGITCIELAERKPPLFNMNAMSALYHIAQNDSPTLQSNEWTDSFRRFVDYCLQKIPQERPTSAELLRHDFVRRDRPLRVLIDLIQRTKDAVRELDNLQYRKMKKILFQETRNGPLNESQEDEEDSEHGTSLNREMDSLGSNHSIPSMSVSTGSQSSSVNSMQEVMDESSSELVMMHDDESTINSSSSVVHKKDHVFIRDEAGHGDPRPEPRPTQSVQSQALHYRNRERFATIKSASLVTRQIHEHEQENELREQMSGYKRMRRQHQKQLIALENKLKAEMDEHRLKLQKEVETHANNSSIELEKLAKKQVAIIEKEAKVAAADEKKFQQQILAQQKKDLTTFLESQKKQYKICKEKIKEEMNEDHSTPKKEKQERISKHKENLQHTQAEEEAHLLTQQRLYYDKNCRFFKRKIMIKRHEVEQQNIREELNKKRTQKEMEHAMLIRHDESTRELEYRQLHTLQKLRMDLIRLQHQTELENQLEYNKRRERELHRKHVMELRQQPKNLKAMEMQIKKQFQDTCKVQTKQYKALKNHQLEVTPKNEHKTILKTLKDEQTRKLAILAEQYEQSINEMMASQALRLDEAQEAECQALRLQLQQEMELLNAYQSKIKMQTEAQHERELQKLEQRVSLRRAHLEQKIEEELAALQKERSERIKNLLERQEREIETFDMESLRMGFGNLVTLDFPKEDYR
The conditions noted are these: at 1 µM.

Assay [9] deals with T4, Serine/threonine-protein kinase TAO3 (Homo sapiens). As to conditions: at 10 µM.
The target in assay [10] is T5, Serine/threonine-protein kinase TBK1 (Homo sapiens) (UniProt Q9UHD2).
T5 sequence (whole entry): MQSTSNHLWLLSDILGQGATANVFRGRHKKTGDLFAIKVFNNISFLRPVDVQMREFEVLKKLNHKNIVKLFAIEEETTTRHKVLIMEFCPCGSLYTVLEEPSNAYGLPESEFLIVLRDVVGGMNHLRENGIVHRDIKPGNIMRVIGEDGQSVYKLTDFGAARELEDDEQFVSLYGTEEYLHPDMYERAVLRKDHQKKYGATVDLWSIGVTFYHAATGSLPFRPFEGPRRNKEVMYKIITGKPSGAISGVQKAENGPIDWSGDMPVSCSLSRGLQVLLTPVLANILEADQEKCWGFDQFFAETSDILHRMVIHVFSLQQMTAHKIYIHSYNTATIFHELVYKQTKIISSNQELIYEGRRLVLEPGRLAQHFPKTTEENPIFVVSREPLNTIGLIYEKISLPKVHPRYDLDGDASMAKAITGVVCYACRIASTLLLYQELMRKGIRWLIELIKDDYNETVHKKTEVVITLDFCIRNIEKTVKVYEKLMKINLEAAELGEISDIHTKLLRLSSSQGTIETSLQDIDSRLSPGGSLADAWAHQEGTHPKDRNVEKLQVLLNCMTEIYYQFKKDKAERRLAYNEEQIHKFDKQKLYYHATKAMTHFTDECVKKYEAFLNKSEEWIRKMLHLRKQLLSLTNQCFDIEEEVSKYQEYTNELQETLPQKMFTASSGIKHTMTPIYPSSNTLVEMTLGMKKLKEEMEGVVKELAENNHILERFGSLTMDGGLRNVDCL
As to conditions: at 1 µM.

Turning to `CCC(=O)Nc1ccc2ncnc(Nc3cccc(Br)c3)c2c1`, the residual activity in assay [1] came out at 84%; in assay [2] it was 92%; in assay [3], 90%; in assay [4] it was 96%; in [5] it was 86%; in assay [6], 98%. The residual activity in assay [7] worked out at 91%; in assay [8] it was 96%; in assay [9], 95%; in assay [10] it was 69%.
